# Source: PubChem BioAssay (EPA / NIEHS)
# Records with an inconclusive call do not appear. The source made the active and inactive calls. Rule for the calls: active = hit-call score of the fitted dose curve at least 0.9, where 1 is the maximum; inconclusive = response in the unintended direction; inactive = score below 0.9.
# Columns and labels:
# [1] = molecular target: human Colony Stimulating Factor 1 Receptor (CSF1R), CSF1R (gene 1436) (UniProt P07333); assay: NVS_ENZ_hCSF1R: NovaScreen (NVS) Enzymatic Assay for human Colony Stimulating Factor 1 Receptor (CSF1R) (AID 2283150)
# Outline: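 Cell-free recombinant human CSF1R kinase with fluorescent substrate, product separated by electrophoretic mobility shift; read 1 h after dosing. Primary screen at 25 uM in duplicate, actives then in concentration-response up to 50 uM, relative to DMSO.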
# [2] = molecular target: human Esterase Plasma (ES), BCHE (gene 590) (UniProt P06276); assay: NVS_ENZ_hES: NovaScreen (NVS) Enzymatic Assay for human Esterase Plasma (ES) (AID 2283157)
# Outline: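 Chemicals were added to plasma-extracted human enzyme in a cell-free format, and activity was read colorimetrically after 0.25 hour. Activity loss was referenced to DMSO; concentration-response top dose was 50 uM.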
# [3] = molecular target: human Caspase 8 (CASP8), CASP8 (gene 841) (UniProt Q14790); assay: NVS_ENZ_hCASP8: NovaScreen (NVS) Enzymatic Assay for human Caspase 8 (CASP8) (AID 2283146)
# Outline: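 E. coli-expressed enzyme was used in a cell-free fluorogenic substrate assay read 1 h after dosing. Loss of signal was scored relative to DMSO, and the primary screen was run in duplicate at 25 uM.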
# [4] = molecular target: human LYN Proto-Oncogene, Src family Tyrosine Kinase (LynA), LYN (gene 4067) (UniProt P07948); assay: NVS_ENZ_hLynA: NovaScreen (NVS) Enzymatic Assay for human LYN Proto-Oncogene, Src family Tyrosine Kinase (LynA) (AID 2283173)
# Outline: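 Recombinant kinase with fluorescent substrate; product separated from substrate by electrophoretic mobility shift and read 1 h after dosing. Duplicate screen at 25 uM, then concentration-response up to 50 uM; activity scored as signal loss against DMSO.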
# [5] = molecular target: Mitogen-activated protein kinase 3 (Homo sapiens) (UniProt P27361); assay: NVS_ENZ_hMAPK3: NovaScreen (NVS) Enzymatic Assay for human Mitogen-Activated Protein Kinase 3 (MAPK 3) (AID 2283177)
# Outline: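 Cell-free enzymatic assay with recombinant protein and specific substrate; fluorescence and electrophoretic mobility shift read-out 1 h after dosing. Primary screen duplicate at 25 uM; actives then run in concentration-response up to 50 uM, loss of signal versus DMSO.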
# [6] = molecular target: human Matrix Metalloproteinase-7 (MMP7), MMP7 (gene 4316) (UniProt P09237); assay: NVS_ENZ_hMMP7: NovaScreen (NVS) Enzymatic Assay for human Matrix Metalloproteinase-7 (MMP7) (AID 2283183)
# Outline: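 Cell-free fluorescence enzymatic assay read 1 h after compound addition, activity loss analyzed against DMSO. Primary duplicate testing at 25 uM; compounds meeting threshold rerun in singleton concentration-response up to 50 uM.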
# [7] = molecular target: human Matrix Metalloproteinase-2 (MMP2), MMP2 (gene 4313) (UniProt P08253); assay: NVS_ENZ_hMMP2: NovaScreen (NVS) Enzymatic Assay for human Matrix Metalloproteinase-2 (MMP2) (AID 2283184)
# Outline: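 Cell-free recombinant MMP2 activity with a fluorescent substrate, read 1 h after dosing. Primary screen in duplicate at 25 uM; actives then run in concentration series; loss of signal fitted versus DMSO.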
# [8] = molecular target: human Mitogen- and Stress-activated Protein Kinase-1 (Msk1), RPS6KA5 (gene 9252) (UniProt O75582); assay: NVS_ENZ_hMsk1: NovaScreen (NVS) Enzymatic Assay for human Mitogen- and Stress-activated Protein Kinase-1 (Msk1) (AID 2283187)
# Outline: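 Recombinant kinase with fluorescent substrate; product separated by electrophoretic mobility shift, read 1 h after dosing. Screened in duplicate at 25 uM; hits (e.g. ≥30% inhibition) tested in concentration–response up to 50 uM. DMSO baseline.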
# [9] = molecular target: human Casein Kinase 1-delta (CK1D), CSNK1D (gene 1453) (UniProt P48730); assay: NVS_ENZ_hCK1D: NovaScreen (NVS) Enzymatic Assay for human Casein Kinase 1-delta (CK1D) (AID 2283148)
# Outline: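 Recombinant human CK1-delta, cell-free; fluorescent substrate with electrophoretic mobility-shift separation of product, read 1 h after dosing. Single 25 uM duplicate screen, then concentration-response up to 50 uM; loss of signal vs DMSO.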
# [10] = molecular target: Collagenase 3 (Homo sapiens) (UniProt P45452); assay: NVS_ENZ_hMMP13: NovaScreen (NVS) Enzymatic Assay for human Matrix Metalloproteinase-13 (MMP13) (AID 2283182)
# Outline: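 Recombinant MMP13 cleaving fluorescent substrate, cell-free, measured 1 h after dosing. Primary duplicate screen at 25 uM; actives tested in concentration-response up to 50 uM; loss of signal relative to DMSO.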
# [11] = molecular target: human Matrix Metalloproteinase-3 (MMP3), MMP3 (gene 4314) (UniProt P08254); assay: NVS_ENZ_hMMP3: NovaScreen (NVS) Enzymatic Assay for human Matrix Metalloproteinase-3 (MMP3) (AID 2283185)
# Outline: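 Cell-free recombinant human MMP3 activity, fluorescence intensity read 1 h after dosing. Primary screen duplicate at 25 uM, actives retested in concentration series; loss of signal vs DMSO baseline.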
# [12] = molecular target: human MAP Kinase-Activated Protein Kinase 2 (MAPKAPK2), MAPKAPK2 (gene 9261) (UniProt P49137); assay: NVS_ENZ_hMAPKAPK2: NovaScreen (NVS) Enzymatic Assay for human MAP Kinase-Activated Protein Kinase 2 (MAPKAPK2) (AID 2283178)
# Outline: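 Cell-free recombinant human MAPKAPK2 activity measured by fluorescence with electrophoretic mobility shift separation of substrate and product, 1 hr after dosing. Loss of signal versus DMSO; primary screen at 25 uM, concentration-response up to 50 uM.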
# [13] = molecular target: human Insulin Receptor (InsR), INSR (gene 3643) (UniProt P06213); assay: NVS_ENZ_hInsR: NovaScreen (NVS) Enzymatic Assay for human Insulin Receptor (InsR) (AID 2283168)
# Outline: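 Fluorescent substrate phosphorylation by recombinant kinase, product resolved by electrophoretic mobility shift, read 1 h after dosing. Screened in duplicate at 25 uM; hits (e.g., 30% inhibition) run in concentration-response to 50 uM; DMSO as baseline.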
# [14] = molecular target: human c-Jun N-terminal Kinases (JNK2), MAPK9 (gene 5601) (UniProt P45984); assay: NVS_ENZ_hJNK2: NovaScreen (NVS) Enzymatic Assay for human c-Jun N-terminal Kinases (JNK2) (AID 2283171)
# Outline: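 Cell-free recombinant human JNK2 activity assay; fluorescent substrate and product separated by electrophoretic mobility shift, read 1 h after dosing. Primary duplicate screen at 25 uM; actives run in concentration-response up to 50 uM, relative to DMSO.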
# [15] = molecular target: human Elastase, ELANE (gene 1991) (UniProt P08246); assay: NVS_ENZ_hElastase: NovaScreen (NVS) Enzymatic Assay for human Elastase (AID 2283153)
# Outline: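 Cell-free elastase from human neutrophils, 1.5 h after dosing, activity read by absorbance. Primary screen in duplicate at 25 uM; hits (e.g., 30% inhibition) rerun in singleton concentration-response up to 50 uM, fitted versus DMSO.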
# [16] = molecular target: human Ephrin type-A Receptor 1 (EphA1), EPHA1 (gene 2041) (UniProt P21709); assay: NVS_ENZ_hEphA1: NovaScreen (NVS) Enzymatic Assay for human Ephrin type-A Receptor 1 (EphA1) (AID 2283158);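 note: activity is signal loss versus DMSO meaning EphA1 kinase inhibition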
# Outline: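 Here the EphA1 protein is recombinant and the substrate fluorescent, with electrophoretic separation before fluorescence detection at 1 hour. Signal loss against DMSO defines activity; plate controls included; follow-up concentration series reach 50 uM.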
# [17] = molecular target: human Janus Kinase 2 (Jak2), JAK2 (gene 3717) (UniProt O60674); assay: NVS_ENZ_hJak2: NovaScreen (NVS) Enzymatic Assay for human Janus Kinase 2 (Jak2) (AID 2283169)
# Outline: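 Cell-free recombinant human JAK2 enzyme activity assay, fluorescence/electrophoretic mobility shift read 1 h after dosing. Screened in duplicate at 25 uM, then concentration-response up to 50 uM; activity as signal loss relative to DMSO.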
# [18] = molecular target: human Dual Specificity Protein Phosphatase 3 (DUSP3), DUSP3 (gene 1845) (UniProt P51452); assay: NVS_ENZ_hDUSP3: NovaScreen (NVS) Enzymatic Assay for human Dual Specificity Protein Phosphatase 3 (DUSP3) (AID 2283152);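 note: phosphatase activity of recombinant human DUSP3 on a fluorogenic substrate without cells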
# Outline: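 Cell-free assay with recombinant human DUSP3 and fluorogenic substrate, read by fluorescence intensity. Primary screen ran duplicate at 25 uM; actives followed up in concentration series; loss of signal versus DMSO scored.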
# [19] = molecular target: Histone deacetylase 3 (Homo sapiens) (UniProt O15379); assay: NVS_ENZ_hHDAC3: NovaScreen (NVS) Enzymatic Assay for human Histone Deacetylase 3 (HDAC3) (AID 2283163)
# Outline: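 Recombinant human HDAC3 with fluorescent substrate, 1 h after dosing; product separated from substrate by electrophoretic mobility shift and read by fluorescence. Primary screen at 25 uM in duplicate; actives (e.g. ≥30% inhibition) retested in concentration-response up to 50 uM.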
# Sequence of Mitogen-activated protein kinase 3 (Homo sapiens) (P27361 whole entry, looked up): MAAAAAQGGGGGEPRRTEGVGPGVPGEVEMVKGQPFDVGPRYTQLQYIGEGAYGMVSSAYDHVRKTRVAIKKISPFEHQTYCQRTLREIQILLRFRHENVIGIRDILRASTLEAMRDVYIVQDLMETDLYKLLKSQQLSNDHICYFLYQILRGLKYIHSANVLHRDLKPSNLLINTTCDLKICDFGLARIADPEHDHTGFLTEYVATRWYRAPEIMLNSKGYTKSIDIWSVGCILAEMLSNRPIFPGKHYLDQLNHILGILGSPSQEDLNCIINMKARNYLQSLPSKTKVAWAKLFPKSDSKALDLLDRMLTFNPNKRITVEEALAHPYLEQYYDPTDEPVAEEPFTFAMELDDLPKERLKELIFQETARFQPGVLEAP
# Sequence of human Matrix Metalloproteinase-3 (MMP3), MMP3 (gene 4314) (P08254 whole entry, looked up): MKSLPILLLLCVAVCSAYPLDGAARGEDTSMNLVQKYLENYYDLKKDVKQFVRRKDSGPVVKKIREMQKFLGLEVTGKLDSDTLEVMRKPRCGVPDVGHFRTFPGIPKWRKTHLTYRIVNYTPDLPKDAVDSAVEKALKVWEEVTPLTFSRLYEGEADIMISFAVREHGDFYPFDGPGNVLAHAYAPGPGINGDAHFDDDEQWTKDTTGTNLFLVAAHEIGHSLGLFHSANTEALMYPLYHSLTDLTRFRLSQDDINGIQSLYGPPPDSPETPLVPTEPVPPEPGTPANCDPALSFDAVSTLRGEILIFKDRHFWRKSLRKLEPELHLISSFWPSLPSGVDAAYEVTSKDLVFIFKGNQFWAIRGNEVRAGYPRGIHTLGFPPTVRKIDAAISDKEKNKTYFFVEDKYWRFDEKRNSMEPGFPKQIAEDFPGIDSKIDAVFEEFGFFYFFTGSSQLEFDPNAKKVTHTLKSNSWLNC
# Sequence of human LYN Proto-Oncogene, Src family Tyrosine Kinase (LynA), LYN (gene 4067) (P07948 whole entry, looked up): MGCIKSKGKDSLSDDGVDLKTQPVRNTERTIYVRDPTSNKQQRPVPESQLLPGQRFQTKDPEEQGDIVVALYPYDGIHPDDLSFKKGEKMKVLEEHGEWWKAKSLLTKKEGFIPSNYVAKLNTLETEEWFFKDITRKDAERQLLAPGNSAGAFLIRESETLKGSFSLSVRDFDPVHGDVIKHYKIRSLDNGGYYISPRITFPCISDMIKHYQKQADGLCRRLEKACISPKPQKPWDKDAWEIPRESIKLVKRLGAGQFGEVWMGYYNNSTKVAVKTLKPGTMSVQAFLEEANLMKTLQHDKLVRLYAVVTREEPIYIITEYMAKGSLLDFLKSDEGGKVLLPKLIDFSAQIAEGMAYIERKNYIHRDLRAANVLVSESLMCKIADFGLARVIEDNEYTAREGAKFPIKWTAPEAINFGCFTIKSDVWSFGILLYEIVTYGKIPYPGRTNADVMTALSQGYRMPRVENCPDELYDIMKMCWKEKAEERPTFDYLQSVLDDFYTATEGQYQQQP
# Sequence of human Colony Stimulating Factor 1 Receptor (CSF1R), CSF1R (gene 1436) (P07333 whole entry, looked up): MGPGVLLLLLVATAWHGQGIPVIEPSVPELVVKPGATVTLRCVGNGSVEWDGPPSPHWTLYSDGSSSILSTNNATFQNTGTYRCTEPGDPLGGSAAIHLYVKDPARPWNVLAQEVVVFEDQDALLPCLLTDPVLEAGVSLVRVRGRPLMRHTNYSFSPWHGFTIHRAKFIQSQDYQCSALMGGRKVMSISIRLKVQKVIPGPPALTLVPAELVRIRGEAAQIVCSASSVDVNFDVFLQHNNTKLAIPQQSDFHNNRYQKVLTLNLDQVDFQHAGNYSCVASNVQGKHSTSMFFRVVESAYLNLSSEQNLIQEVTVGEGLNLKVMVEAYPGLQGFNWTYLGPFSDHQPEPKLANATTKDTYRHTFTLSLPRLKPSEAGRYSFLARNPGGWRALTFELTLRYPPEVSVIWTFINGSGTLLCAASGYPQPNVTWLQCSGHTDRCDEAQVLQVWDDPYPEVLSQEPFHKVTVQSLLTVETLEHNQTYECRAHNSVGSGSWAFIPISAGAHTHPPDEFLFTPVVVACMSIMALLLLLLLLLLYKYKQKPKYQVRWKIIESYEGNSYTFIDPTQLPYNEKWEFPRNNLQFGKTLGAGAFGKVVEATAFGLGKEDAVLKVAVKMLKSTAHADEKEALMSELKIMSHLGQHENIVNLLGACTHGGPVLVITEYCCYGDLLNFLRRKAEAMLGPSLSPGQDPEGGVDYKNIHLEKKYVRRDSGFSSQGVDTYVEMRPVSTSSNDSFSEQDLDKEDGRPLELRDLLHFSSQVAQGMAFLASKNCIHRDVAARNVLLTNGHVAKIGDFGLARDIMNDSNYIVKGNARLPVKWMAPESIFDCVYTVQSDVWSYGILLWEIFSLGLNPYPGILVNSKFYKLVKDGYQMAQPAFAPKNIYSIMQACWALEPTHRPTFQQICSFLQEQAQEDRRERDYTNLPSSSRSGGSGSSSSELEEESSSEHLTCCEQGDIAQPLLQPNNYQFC
# Sequence of human Caspase 8 (CASP8), CASP8 (gene 841) (Q14790 whole entry, looked up): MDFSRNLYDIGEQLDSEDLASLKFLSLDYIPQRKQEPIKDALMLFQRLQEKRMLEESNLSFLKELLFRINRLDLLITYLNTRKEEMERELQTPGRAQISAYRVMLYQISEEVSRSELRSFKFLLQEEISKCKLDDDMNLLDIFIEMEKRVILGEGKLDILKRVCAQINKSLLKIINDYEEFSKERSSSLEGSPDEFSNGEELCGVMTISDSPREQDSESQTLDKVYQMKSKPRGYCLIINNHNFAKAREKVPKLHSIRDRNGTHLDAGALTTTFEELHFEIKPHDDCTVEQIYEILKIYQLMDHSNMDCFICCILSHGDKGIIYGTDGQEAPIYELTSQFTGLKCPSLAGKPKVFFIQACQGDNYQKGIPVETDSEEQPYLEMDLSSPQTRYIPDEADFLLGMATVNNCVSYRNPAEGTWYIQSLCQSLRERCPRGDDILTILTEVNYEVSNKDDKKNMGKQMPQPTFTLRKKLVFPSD
# Sequence of human Elastase, ELANE (gene 1991) (P08246 whole entry, looked up): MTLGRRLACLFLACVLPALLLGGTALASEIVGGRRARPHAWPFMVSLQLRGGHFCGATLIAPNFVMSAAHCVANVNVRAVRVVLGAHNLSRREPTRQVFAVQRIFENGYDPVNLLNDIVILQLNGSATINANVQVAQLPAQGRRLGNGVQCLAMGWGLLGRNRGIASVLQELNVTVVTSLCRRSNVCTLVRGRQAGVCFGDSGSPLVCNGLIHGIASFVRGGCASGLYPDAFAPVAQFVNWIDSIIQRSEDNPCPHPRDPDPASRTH
# Sequence of human Esterase Plasma (ES), BCHE (gene 590) (P06276 whole entry, looked up): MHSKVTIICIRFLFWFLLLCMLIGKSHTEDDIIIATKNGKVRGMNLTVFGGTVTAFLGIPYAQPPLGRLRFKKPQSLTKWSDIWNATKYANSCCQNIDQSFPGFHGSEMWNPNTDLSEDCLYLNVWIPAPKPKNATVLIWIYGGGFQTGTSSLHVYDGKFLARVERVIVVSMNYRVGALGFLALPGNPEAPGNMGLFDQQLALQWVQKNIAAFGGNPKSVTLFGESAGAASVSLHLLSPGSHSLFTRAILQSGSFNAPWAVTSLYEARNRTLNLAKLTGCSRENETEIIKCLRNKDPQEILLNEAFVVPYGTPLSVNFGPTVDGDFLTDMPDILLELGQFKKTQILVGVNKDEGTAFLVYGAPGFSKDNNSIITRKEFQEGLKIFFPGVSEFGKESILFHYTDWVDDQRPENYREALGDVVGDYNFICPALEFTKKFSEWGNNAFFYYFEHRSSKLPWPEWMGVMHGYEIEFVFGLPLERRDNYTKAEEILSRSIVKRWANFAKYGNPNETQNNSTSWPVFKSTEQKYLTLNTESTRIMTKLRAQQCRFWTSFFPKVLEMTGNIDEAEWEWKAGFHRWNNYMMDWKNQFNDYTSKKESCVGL
# Sequence of human Matrix Metalloproteinase-2 (MMP2), MMP2 (gene 4313) (P08253 whole entry, looked up): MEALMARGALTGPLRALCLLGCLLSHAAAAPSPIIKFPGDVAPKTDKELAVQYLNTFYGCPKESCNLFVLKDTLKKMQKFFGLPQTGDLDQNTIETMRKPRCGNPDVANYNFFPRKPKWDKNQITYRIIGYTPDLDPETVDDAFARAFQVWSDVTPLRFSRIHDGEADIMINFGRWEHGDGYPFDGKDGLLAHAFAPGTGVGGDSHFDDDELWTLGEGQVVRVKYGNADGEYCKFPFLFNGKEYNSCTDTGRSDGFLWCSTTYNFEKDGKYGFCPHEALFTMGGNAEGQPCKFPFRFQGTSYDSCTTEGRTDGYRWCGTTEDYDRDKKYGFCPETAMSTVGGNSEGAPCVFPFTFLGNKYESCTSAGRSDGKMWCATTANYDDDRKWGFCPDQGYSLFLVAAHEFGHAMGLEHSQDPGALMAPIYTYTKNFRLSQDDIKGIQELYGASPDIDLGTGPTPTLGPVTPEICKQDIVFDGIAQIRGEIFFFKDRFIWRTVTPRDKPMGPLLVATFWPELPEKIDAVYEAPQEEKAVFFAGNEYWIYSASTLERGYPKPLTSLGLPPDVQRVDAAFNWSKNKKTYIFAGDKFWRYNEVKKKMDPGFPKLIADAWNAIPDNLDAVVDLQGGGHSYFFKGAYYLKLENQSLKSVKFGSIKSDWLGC
# Sequence of human Casein Kinase 1-delta (CK1D), CSNK1D (gene 1453) (P48730 whole entry, looked up): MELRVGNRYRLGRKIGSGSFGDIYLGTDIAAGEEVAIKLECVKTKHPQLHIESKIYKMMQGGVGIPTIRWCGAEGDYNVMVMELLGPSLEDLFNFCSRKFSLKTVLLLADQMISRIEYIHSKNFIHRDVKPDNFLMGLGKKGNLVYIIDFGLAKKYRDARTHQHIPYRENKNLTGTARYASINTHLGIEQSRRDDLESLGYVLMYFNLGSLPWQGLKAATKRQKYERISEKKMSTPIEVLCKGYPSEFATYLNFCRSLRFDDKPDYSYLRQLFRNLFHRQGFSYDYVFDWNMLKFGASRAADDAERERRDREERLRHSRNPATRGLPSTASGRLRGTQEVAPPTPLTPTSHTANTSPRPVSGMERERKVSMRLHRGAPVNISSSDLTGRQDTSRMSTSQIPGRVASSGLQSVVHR
# Sequence of human Dual Specificity Protein Phosphatase 3 (DUSP3), DUSP3 (gene 1845) (P51452 whole entry, looked up): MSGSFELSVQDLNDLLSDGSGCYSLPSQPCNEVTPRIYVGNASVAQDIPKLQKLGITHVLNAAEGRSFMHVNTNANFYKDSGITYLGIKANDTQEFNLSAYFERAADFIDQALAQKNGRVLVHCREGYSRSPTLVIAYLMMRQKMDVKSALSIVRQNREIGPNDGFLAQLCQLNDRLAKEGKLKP
compound,measurement,setting,value
CCN(C(=O)c1cc(C)cc(OC[C@H](C)Nc2ccncc2)c1)C(C)C,outcome,[1],inactive
same,AC50,[2],11.8 µM (active)
C[C@](N)(Cc1ccc(O)c(O)c1)C(=O)O,outcome,[1],inactive
CC(C)c1cccc(C(C)C)c1N1C(=O)c2ccc(O)cc2C1=O,outcome,[3],inactive
same,outcome,[4],inactive
same,outcome,[5],inactive
same,outcome,[6],inactive
same,outcome,[7],inactive
same,outcome,[8],inactive
Cc1ccc(C)c(O)c1,outcome,[3],inactive
O=C(O)CCN(C1(C(=O)NO)CCCC1)S(=O)(=O)c1ccc(Oc2ccc(F)cc2)cc1,outcome,[9],inactive
same,AC50,[10],0.0041 µM (active)
same,AC50,[7],0.0139 µM (active)
same,AC50,[11],8.47 µM (active)
CC[C@H](C)C(=O)O[C@H]1C[C@@H](C)C=C2C=C[C@H](C)[C@H](CC[C@@H]3C[C@@H](O)CC(=O)O3)[C@H]21,outcome,[3],inactive
same,outcome,[5],inactive
same,outcome,[6],inactive
same,outcome,[7],inactive
Nc1nc2ncc(CNc3ccc(C(=O)N[C@@H](CCC(=O)O)C(=O)O)cc3)nc2c(=O)[nH]1,AC50,[9],11.4 µM (active)
same,AC50,[12],37.4 µM (active)
COCCOCCOCCOC,outcome,[3],inactive
same,outcome,[13],inactive
O=C(O)c1cccc(N(Cc2cccnc2)c2ccc(OC(F)F)c(OC(F)F)c2)c1,AC50,[9],10.9 µM (active)
same,AC50,[14],4.96 µM (active)
same,outcome,[5],inactive
CNS(=O)(=O)c1cc(C(=O)N2CCC(CCN3C4CCC3CC(n3c(C)nc5ccccc53)C4)(c3cccc(F)c3)CC2)c(Cl)cc1F (stereo not drawn),AC50,[1],39.1 µM (active)
same,AC50,[15],8.03 µM (active)
same,outcome,[16],inactive
same,AC50,[17],10.2 µM (active)
same,outcome,[4],inactive
same,AC50,[10],14.5 µM (active)
same,AC50,[7],8.32 µM (active)
CCC(C)(C)C(=O)O[C@H]1C[C@@H](C)C=C2C=C[C@H](C)[C@H](CC[C@@H]3C[C@@H](O)CC(=O)O3)[C@H]21,AC50,[18],12.1 µM (active)
same,outcome,[15],inactive
same,outcome,[2],inactive
COc1ccc2sc(C(=O)Nc3nnn[nH]3)c(OC(C)C)c2c1,AC50,[9],0.385 µM (active)
same,outcome,[1],inactive
same,outcome,[15],inactive
same,outcome,[16],inactive
same,AC50,[17],8.74 µM (active)
same,AC50,[11],46.7 µM (active)
Cn1c(=O)c2c(ncn2C)n(C)c1=O,outcome,[9],inactive
Cc1[nH]cnc1C[C@H]1CCc2c(C)c3ccccc3n2C1=O,AC50,[9],13.9 µM (active)
same,AC50,[2],14.4 µM (active)
same,AC50,[11],29.9 µM (active)
COc1ccc(/C=C/S(=O)(=O)NC(=O)c2ccc(C)cc2Cl)cc1,AC50,[9],30.5 µM (active)
same,outcome,[16],inactive
CC(C)CCO,outcome,[3],inactive
same,outcome,[16],inactive
same,outcome,[6],inactive
same,outcome,[11],inactive
COCCOc1cc2cc(C(=O)NC3CCN(C(C)C)CC3)n(CC(=O)Nc3ccc(Cl)cn3)c2cn1,outcome,[1],inactive
same,AC50,[2],23.3 µM (active)
same,outcome,[19],inactive
CCOC(=O)COc1ccc2c(c1)CC(NCC(O)c1cccc(Cl)c1)CC2 (stereo not drawn),outcome,[9],inactive
same,AC50,[2],10.9 µM (active)
C1=CCCC=CCCC=CCC1,outcome,[9],inactive
O=C(OC[C@H]1O[C@@H](OC(=O)c2cc(O)c(O)c(OC(=O)c3cc(O)c(O)c(O)c3)c2)[C@H](OC(=O)c2cc(O)c(O)c(OC(=O)c3cc(O)c(O)c(O)c3)c2)[C@@H](OC(=O)c2cc(O)c(O)c(OC(=O)c3cc(O)c(O)c(O)c3)c2)[C@@H]1OC(=O)c1cc(O)c(O)c(OC(=O)c2cc(O)c(O)c(O)c2)c1)c1cc(O)c(O)c(OC(=O)c2cc(O)c(O)c(O)c2)c1,AC50,[18],3.95 µM (active)
same,AC50,[15],0.0537 µM (active)
same,AC50,[11],0.437 µM (active)
O=C(O)c1cccc(Oc2ccccc2)c1,outcome,[9],inactive
same,outcome,[4],inactive
same,outcome,[6],inactive
